Nrf2 block: inhibitors of Nrf2 signaling; A549 ARE-Fluc reporter, luciferase luminescence, 18-24 h; Potency, µM (highest dose often 46 µM), for the others: at the highest dose activity change, negative = inhibition, usual class: inhibitors; 360,000 tested, 2.1% active; also: potency is read from the fitted curve at half-maximal effect; nearly all actives have a fitted effect of over 60% in size
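Nrf2 activity is the BugLite luminescence, read 15 min after reagent at room temperature, following CellTiter-Fluor cytotoxicity readout (30 min, 37C). Compound titrations were applied for 18-24 h to 5000 A549 ARE_Fluc cells/well in 5% FBS OPTI-MEM.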
Giardia kill: kills Giardia lamblia. Giardia lamblia trophozoite viability. activity change, % at 7.66 µM, hits read low. 340,000 tested, 0.15% active; in the data active = activity change below about -80%; inconclusive = between about -30% and that limit;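 also: parasites exposed to compound for two days anaerobically before the ATP read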
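Killing of trophozoites was scored by loss of ATP luminescence after a 48 hrs anaerobic exposure to compounds at 37 deg C, using 100 cells per well.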
A549 viability: kills or reduces viability of A549 cells in Nrf2 counter-screen; A549 ARE-Fluc cells, CellTiter-Fluor viability, 18-24 h; Potency, µM (doses to about 46 µM), for inactives: at the highest dose activity change, negative = cytotoxicity, most hits filed as inhibitors; 390,000 tested, 0.16% active; AID 504648; also: potency is read from the fitted curve at half-maximal effect
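A549 ARE-Fluc cells in 5% FBS OPTI-MEM, 5000 cells/well, rested 2 h then exposed to compounds in concentration-response for 18-24 h at 37 °C. Viability by CellTiter-Fluor fluorescence (Ex 405/Em 525) after 30 min; luciferase luminescence (BugLite, 15 min, RT) read afterwards.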
KB-3-1 tox: KB-3-1 parental cell cytotoxicity; KB-3-1 viability, CellTiter-Glo ATP luminescence, 72 h; Potency, µM (doses to about 46.1 µM), hits mostly cytotoxic; 400,000 tested, 1.4% active; also: potency is read from the fitted curve at half-maximal effect; nearly all actives have a fitted effect of over 60% in size
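KB-3-1 parental drug-naive adenocarcinoma cells in DMEM/10% FBS, incubated 72 h at 37 C with pin-transferred compounds across a concentration series. Viability by CellTiter-Glo luminescence; concentration-response curves fitted after normalization.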
PI4K2A block: PI4K2A (human) kinase inhibition. Q9BTU6. purified PI4K2A, ADP-Glo luminescence, 1 h; stronger effect = lower value. activity change, negative = inhibition, % at 76.9 µM. 420,000 tested, 0.13% active. AID 1346378; in the data active = activity change below about -50%; inconclusive = mostly about -30% to -49%;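 also: -100% = wells without enzyme as full effect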
Target sequence (Q9BTU6 whole entry, looked up): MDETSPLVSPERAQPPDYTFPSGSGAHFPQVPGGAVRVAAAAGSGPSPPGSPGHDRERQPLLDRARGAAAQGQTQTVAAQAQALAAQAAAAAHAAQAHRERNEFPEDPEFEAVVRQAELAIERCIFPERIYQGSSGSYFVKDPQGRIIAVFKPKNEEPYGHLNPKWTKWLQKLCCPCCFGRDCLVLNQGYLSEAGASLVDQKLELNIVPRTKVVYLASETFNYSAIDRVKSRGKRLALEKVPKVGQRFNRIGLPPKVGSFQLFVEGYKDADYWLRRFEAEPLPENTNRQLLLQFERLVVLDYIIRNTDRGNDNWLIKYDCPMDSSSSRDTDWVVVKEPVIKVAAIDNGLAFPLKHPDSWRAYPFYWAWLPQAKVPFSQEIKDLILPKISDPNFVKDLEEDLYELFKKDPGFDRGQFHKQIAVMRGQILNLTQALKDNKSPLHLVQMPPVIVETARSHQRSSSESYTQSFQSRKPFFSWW
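ADP-Glo luminescence measured ADP generated by PI4K2A enzyme (4 ug/mL before mixing) with 1.2 mM PI substrate (pre-mix) and 300 microM ATP (pre-mix). Tris pH7.5 buffer with MgCl2, Triton X-100; 1 h reaction at ambient temperature.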
KB-V1 cytotox: kills drug-selected multidrug resistant KB-V1 cells; 400,000 tested, 3.4% active; AID 1347076; KB-V1 MDR cells viability, CellTiter-Glo, 72 h; Potency, µM (series often up to 46.1 µM), most hits filed as cytotoxic; also: potency is read from the fitted curve at half-maximal effect; nearly all actives have a fitted effect of over 60% in size
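Cells of the MDR subline KB-V1 are plated, dosed with compound at multiple concentrations, and incubated 72 h at 37 degrees C; CellTiter-Glo is then added and luminescence read after 10 min.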
An asterisk follows results filed as active; i = inactive; ? = inconclusive; · = not tested or not shown; ! = a repeat was not active. An excerpt weighted towards active compounds, which were near 5.7% of everything screened. Unless noted, calls follow the shape of the dose curve; as a rule, active = well fitted curve in the direction sought with a large enough effect; inconclusive = small, poorly fitted or top-dose-only effect, or another doubt; inactive = no such curve, though single readings can be large; an effect the other way counts as inactive or inconclusive. Unless noted, % is scaled to controls: 0 for no effect and ±100 for the full control effect.

SMILES	Nrf2 block	Giardia kill	A549 viability	KB-3-1 tox	PI4K2A block	KB-V1 cytotox
CC(OC(=O)c1cc2sccc2n1C)C(=O)NCc1ccc(F)cc1 (configuration not stated)	-20.5%	-12.9	2.2%	i	-7.3	?
COc1ccc2[nH]c3c(c2c1)CCN[C@]31C(=O)N(Cc2cn(Cc3ccccc3)nn2)c2ccccc21	·	·	·	·	-8.7	·
CCc1cc2c(=O)c(-c3ccc4c(c3)OCCO4)c(C)oc2cc1OS(C)(=O)=O	23.1µM*	-21.3	?	?	1.8	?
Cc1cc(C)cc(NC(=O)C2CCC(CNS(=O)(=O)c3ccc4c(c3)C(C)(C)C(=O)N4C)CC2)c1 (configuration not stated)	?	·	-1.6%	18.4µM*	-1.1	i
CC(C)C[C@H](NC(=O)OC(C)(C)C)c1nnc(SCc2cccc(F)c2)o1	?	1.5	·	i	3.9	i
COc1ccc(-c2cc3ccc(O)c(CN4CCCC4)c3oc2=O)cc1OC	·	·	?	·	-0.3	·
CCCOc1ccc(NC(=O)CC2C(=O)N(CC)C(=S)N2Cc2cccs2)cc1 (configuration not stated)	?	7.7	-18.4%	?	2.0	14.6µM*
Cn1c(C(=O)OC(C(=O)NCc2ccco2)c2ccncc2)cc2sccc21 (configuration not stated)	16.2%	-12.1	-12.1%	i	5.1	3.66µM*
c1ccc(COc2ccc(OCCCCN3CCCC3)cc2)cc1	1.1%	-11.9	-9.6%	i	2.1	?
O=C(CCn1c(SCC(=O)NCc2ccco2)nc2ccccc2c1=O)NCCc1ccccc1	26.1%	16.6	1.2%	i	-3.0	20.6µM*
CCc1nnc(NC(=O)CN2CCN(c3nc(-c4ccccc4)cs3)CC2)s1	·	-9.0	2.6%	i	-0.6	20.6µM*
O=c1c2ccccc2[nH]n1[C@@H](Cc1ccccc1)Cn1cc(-c2ccc(-c3ccccc3)cc2)nn1	·	·	·	·	2.3	·
COC(=O)c1nc(-c2ccc(C)cc2)oc1N(C)C	6.0%	-2.7	6.6%	i	-2.6	?
O=C(Nc1nc2c(F)cccc2s1)c1ccc([N+](=O)[O-])o1	15.8%	-96.6*	4.5%	i	-3.2	i
Fc1ccc(-c2cc(-c3nnc4sc(-c5cccs5)nn34)[nH]n2)cc1	·	·	·	·	3.5	·
CCOC(=O)CC[C@@H]1CC[C@]2(CCCN(C(=O)C3CCCC3)C2)O1	·	·	·	·	-2.3	·
COC(=O)[C@@]12C[C@@H](CC(=O)NCCC(C)C)C(=O)N(Cc3cccc4ccccc34)C1=CCC(C)(C)C2	·	·	·	20.6µM*	-2.8	20.6µM*
Cc1cc(C)nc(N2CCCC(C(=O)Nc3ccc4c(c3)OCO4)C2)n1 (configuration not stated)	9.5%	8.1	-5.1%	i	-7.7	23.1µM*
COc1ccccc1-c1nnc(SCC(=O)c2c(N)n(C3CC3)c(=O)[nH]c2=O)o1	-8.8%	21.6	0.7%	i	-2.9	i
CCOC(=O)CC1COc2ccccc2N1C(=O)c1ccc(C)cc1 (configuration not stated)	-22.2%	-0.1	-2.2%	i	-3.1	18.4µM*
CC(C)(C)OC(=O)N(Cc1ccccc1)Cc1cccc(OCc2cccc(NC(=O)C3CC3)c2)c1	25.9µM*	4.1	-5.6%	?	-2.9	?
O=c1[nH]nc(Br)c(=O)n1C(c1ccccc1)c1ccccc1	-21.7%	-7.5	1.6%	?	1.6	23.1µM*
O=C(NCc1cccc(Cl)c1)O[C@H]1CC[C@@]23CCCN2C(=O)CCC[C@H]3C1	·	·	·	·	0.9	·
CCOc1cc(C)c(C(C)C)cc1S(=O)(=O)NCc1ccccn1	-8.0%	-6.6	12.8%	i	0.1	9.2µM*
O=C(c1csc2c1CCCC2)N1CCN(c2ccc(F)cc2)CC1	-2.7%	-1.7	14.1%	i	-7.2	i
SMILES	Nrf2 block	Giardia kill	A549 viability	KB-3-1 tox	PI4K2A block	KB-V1 cytotox
COC(=O)[C@H](CC(C)C)N(Cc1ccccc1)S(=O)(=O)N(Cc1ccc(OC)cc1)[C@@H](CC(C)C)C(=O)OC	-24.6%	-3.6	2.1%	?	-3.9	18.4µM*!
CC(=O)Nc1ccc(/C=C/c2ccncc2)cc1	·	·	·	?	·	i
Cc1ccc(NC(=O)CSc2nnc3[nH]c(=O)cc(-c4ccccc4)n23)cc1Cl	·	·	0.4%	·	-0.8	·
CCN1/C(=C/c2ccc3cc(C)ccc3[n+]2CC)Sc2cc(C)c(C)cc21	1.3µM*	16.9	?	1.84µM*	-1.7	?
CCOc1ccc(C2C(=O)N(C3CCCCC3)CC(=O)N2CC2CCCO2)cc1OC (configuration not stated)	13.4%	6.7	6.7%	i	1.0	18.4µM*
CCc1ccc(CNC(=O)c2cnc3sc(N(CC)CC)nn3c2=O)cc1	-1.9%	·	0.5%	·	-4.6	·
CC(C)C[C@@H](CCCc1ccccc1)CCC(=O)N(c1ccccc1)c1ccccc1	·	·	·	·	-1.1	·
COC(=O)Cc1ccc2sc(-c3ccccc3)nc2c1	?	?	-0.8%	i	-62.3*	?
Cc1cc(CN(C)Cc2cn(C)nc2-c2ccc(Oc3ccccc3)cc2)on1	?	17.5	0.2%	i	1.1	9.2µM*
Cc1nc(C)c(-c2csc(Nc3ccc(O)c(C(=O)O)c3)n2)s1	0.2%	-15.4	-1.9%	i	1.0	i
CCc1ccc(OCCn2c(C3CC(=O)N(Cc4ccc(F)cc4)C3)nc3ccccc32)cc1 (configuration not stated)	14.6µM*	·	-16.7%	i	1.6	i
COc1ccccc1-c1cc(C(=O)Nc2cc(C)on2)no1	20.8%	-7.6	-15.4%	i	-84.6*	i
COc1ccccc1C(=O)Nc1ccc2c(c1)CN(C(=O)CSC)CC2	?	4.2	3.2%	25.9µM*	2.2	i
CCC(=O)N1c2nc(C(C)C)nn2C2(CCCCC2)[C@@H]2CCCC[C@@H]21	15.4%	·	1.8%	·	-6.1	·
Cn1nc(-c2ccc(C(=O)Nc3cccnc3)cc2)c2ccccc2c1=O	?	5.9	-3.9%	i	-0.4	i
NC(=O)/C=C\c1cn(-c2ccccc2)nc1-c1ccc2c(c1)OCCO2	?	-11.1	-25.1%	i	-1.5	14.6µM*
COc1ccc(-c2cc(C(=O)N3CCCc4ccccc43)no2)cc1	?	0.1	-0.1%	i	7.3	14.6µM*
COc1cc(OC)c(N(C)C(=O)c2nn(C)c3c2CSc2ccccc2-3)cc1Cl	23.1%	·	0.3%	·	-9.1	·
O=C(/C=C/c1ccco1)NC(=S)Nc1cccc(-c2nc3ccccc3s2)c1	-8.9%	4.2	-17.7%	8.2µM*	-5.9	6.51µM*
O=C(Nc1cccc(C(F)(F)F)c1)c1noc2c1CCc1ccccc1-2	16.0%	·	-2.6%	i	-1.8	i
C[C@@H]1COc2cc(Br)ccc2S(=O)(=O)N1Cc1cn(CCC2OCCO2)nn1	·	·	·	·	6.1	·
O=C(Cn1nc(CNc2ccc(Cl)cc2)[n+]2c1CCCCC2)c1ccc(Br)cc1	-3.5%	-1.4	-4.9%	?	-3.7	i
